From PubChem BioAssay AID630 (Emory University Molecular Libraries Screening Center, 2007) come the findings set out here.

As a reminder, the inhibition is the relative decrease from the control value, in per cent.

Out of some 88,000 compounds screened, about 260 (0.3%) were called active. The sample as a whole holds a higher share of actives than the screen did. Values without a mark were called inactive.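 Rule for the calls: active = compounds that reduce the energy-transfer binding signal between the protein and its labelled peptide by more than half; inactive = the rest.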

The target of the assay is Mothers against decapentaplegic homolog 3 (Homo sapiens) (UniProt P84022). Nature of the assay: blockers of Smad3 binding to FoxH1 – biochemical, TR-FRET, primary screen (AID 630).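 Note: 0% = Smad3 plus labelled peptide maximal FRET and 100% = peptide-only background.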 The following applies: TR-FRET Smad3/Dy647-FoxH1 peptide binding, europium anti-His; at 25 µM; active compounds read high. (In general: In TR-FRET formats the signal depends on donor and acceptor labels being close together.)
Chain of Mothers against decapentaplegic homolog 3 (Homo sapiens) (P84022 whole entry, looked up): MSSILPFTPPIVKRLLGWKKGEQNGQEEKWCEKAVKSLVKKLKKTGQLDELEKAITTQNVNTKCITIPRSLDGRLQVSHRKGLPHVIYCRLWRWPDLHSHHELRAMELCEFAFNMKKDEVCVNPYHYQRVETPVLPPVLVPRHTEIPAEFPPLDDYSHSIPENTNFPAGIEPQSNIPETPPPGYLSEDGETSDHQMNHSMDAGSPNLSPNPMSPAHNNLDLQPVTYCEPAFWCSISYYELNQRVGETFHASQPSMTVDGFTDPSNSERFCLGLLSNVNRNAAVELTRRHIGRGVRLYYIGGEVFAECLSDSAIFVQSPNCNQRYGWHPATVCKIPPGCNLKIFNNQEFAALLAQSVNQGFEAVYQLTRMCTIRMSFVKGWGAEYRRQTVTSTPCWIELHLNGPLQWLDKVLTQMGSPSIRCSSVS
Consider `O=C(CSCc1ccccc1)N1CCc2ccccc21`, for which the inhibition is -1.3%.

Take `Cc1nc(NC(=O)C2CCCCC2)sc1C`: the inhibition is 10.5%.

With `O=C(c1ccc(O)cc1)c1ccc(C(=O)O)c(C(=O)O)c1`, the inhibition was -7.32%.

With `Cc1cc2c(cc1C)NC1=C(N2)O[C@H](c2c[nH]c3ccc(COc4ccccc4)cc23)C1=O`, the inhibition was 81.3% (active).

Regarding `Cc1ccc(CS(=O)(=O)CCC(=O)NC2CC2)cc1`, the inhibition was 6.21%.

As to `CCn1c(C)nc2cc(C(=O)NNS(=O)(=O)c3ccc(C)cc3C)ccc21`, the inhibition is 2.77%.

Take `CC1CCN(C(=O)c2cc3nc(C4CC4)cc(C(F)(F)F)n3n2)CC1`: the inhibition was 6.46%.

Turning to `N#CC1=C(SCc2ccc(C#N)cc2)N=C(N)C(c2nc(-c3ccccc3)cs2)C12CCCCC2` (centres undefined), the inhibition was -3.23%.

Consider `CC1CCCCC1NC(=O)C1CCCN1S(=O)(=O)c1cccc2nsnc12` (centres undefined), for which the inhibition is -19.4%.

`COc1ccc(C)cc1S(=O)(=O)NCCc1ccccc1`: the inhibition was 7.34%.

On to `CC(C)OC(=O)c1c(NC(=O)c2ccco2)sc2c1CCCC2`, for which the inhibition is -1.98%.

In the case of `CC1(CC(=O)O)O[C@@H]2CCCCC[C@H]2O1` (tested in a mixture with another compound), the inhibition was 14%.

`O=C(O)c1ccc(C(=O)O)c2c(C(=O)O)ccc(C(=O)O)c12`: the inhibition is -1.5%.

With `Clc1ccc(C2=CSC3=Nc4cccc5cccc(c45)N23)cc1`, the inhibition was 19.6%.

For the compound `O=C(O)c1nn(-c2ccc(Cl)cc2)c2c1C(=O)c1ccccc1C2=O`, the inhibition was 53.4% (active).

With `CC1=CC(=O)C=CC1(C)C(Cl)(Cl)Cl` (centres undefined), the inhibition was -10.9%.

Take `OC(COc1ccc2ccccc2c1)Cn1cncn1` (centres undefined): the inhibition was 6.06%.

For the compound `Cn1cc(S(=O)(=O)N2CCN(c3ccc(F)cc3)CC2)c(=O)n(C)c1=O`, the inhibition is -0.19%.

Consider `O=C(NC1(C(F)(F)F)NC(=O)N(Cc2cccnc2)C1=O)c1ccccc1Cl` (centres undefined), for which the inhibition was 40.1%.

Regarding `C=CCO/N=C(\C)c1c(O)c(C)c(-c2ccccc2)n(-c2ccccc2)c1=O`, the inhibition was 0.29%.

Regarding `CCCCCCOc1ccc(OC(=O)c2cccnc2)cc1`, the inhibition is 0.33%.

Regarding `CC(O)CN(Cc1ccc(Cl)cc1)CC(C)O` (centres undefined), the inhibition was 0.45%.

In the case of `COc1ccc2c(c1)cc1n2CCN=C1NN`, the inhibition is 17.3%.

Regarding `N#C/C(=C(\O)CCl)c1nnc2n1CCCCC2`, the inhibition is 0.54%.

Consider `Cc1cc(S(=O)(=O)NC2CCCCC2)ccc1OCC(=O)NCc1cccnc1`, for which the inhibition was 8.87%.

For the compound `FC(F)(F)c1ccc2nnc(-c3c(Cl)cccc3Cl)n2c1`, the inhibition is -1.74%.

Take `O=C(C1=C(O)C(=O)N(Cc2ccccc2)C1c1ccco1)c1ccco1` (centres undefined): the inhibition is 12.4%.

As to `CS(=O)(=O)c1ccc(/C=N/NC(N)=S)cc1`, the inhibition is 20.2%.

As for `CCC(c1nnnn1C1CCCC1)N1CCN(C(=O)c2ccco2)CC1` (centres undefined), the inhibition was 56.9% (active).

As for `Cc1cc(C)nc(N2CCN(c3ncnc4c3oc3ccccc34)CC2)n1`, the inhibition was 2.31%.

Consider `COC(=O)C1=C(C(=O)c2ccc(C)cc2)C(c2ccccc2)n2nnnc2N1` (centres undefined), for which the inhibition is -4.2%.

Take `COc1ccc(-c2nc3ccccc3n2CCC(C)C)cc1OC`: the inhibition is -3.34%.

For the compound `Cc1ccc(S(=O)(=O)N(c2cccc(C)c2)C2CCS(=O)(=O)C2)cc1` (centres undefined), the inhibition is 0.21%.

Regarding `COC(=O)c1cc(NC(=O)CC2C(=O)NCCN2C(=O)c2ccc(F)cc2)cc(C(=O)OC)c1` (centres undefined), the inhibition was -2.76%.

Regarding `COc1ccc(-c2nn(-c3ccccc3)cc2C(=O)Nc2nccs2)cc1OC`, the inhibition is -5%.

In the case of `Cc1cccc(-n2c(N)cc(=O)nc2SC(C)C(=O)NC2CCCCC2)c1` (centres undefined), the inhibition was 5.17%.

Consider `c1ccc(C(c2ccccc2)N2CCN(Cc3nnnn3C3CCCCC3)CC2)cc1`, for which the inhibition was -7.75%.

Take `CC1(C)C2CCC13CS(=O)(=O)NC3C2` (centres undefined): the inhibition is 7.24%.

Consider `CC(C)Nc1ncnc2c1nnn2Cc1ccccc1`, for which the inhibition was -8.78%.

As for `Cc1ccc(/C=N/NC(=O)Cn2nc(C)c(Br)c2C)o1`, the inhibition is 21.4%.

On to `COc1ccc(C(=O)CN2C(=O)NC(C)(c3ccc(C)cc3)C2=O)cc1OC` (centres undefined), for which the inhibition is 0.23%.

For the compound `Cc1ccc(S(=O)(=O)NCC(C)NS(C)(=O)=O)cc1` (centres undefined), the inhibition was -1.07%.

As to `CCOc1ccc(CN(Cc2ccco2)S(=O)(=O)c2ccc(-n3cnnn3)c(OC)c2)cc1`, the inhibition was -8.78%.

Turning to `c1ccc(CC2CCN(c3nc4ccccc4n4cnnc34)CC2)cc1`, the inhibition was -10%.

Regarding `COc1cc(N2CCCC2)c(OC)cc1/C=C(/C#N)c1cccc(Br)c1`, the inhibition was 0.41%.

As for `CCOCCOCCC(C(=O)O)P(=O)(c1ccccc1)c1ccccc1` (centres undefined), the inhibition was 71.7% (active).

On to `Cn1cnc([N+](=O)[O-])c1Nc1ccccc1O`, for which the inhibition is -0.46%.

As to `Cc1nn(Cc2ccccc2)c2c1C(c1ccccc1)C(C#N)=C(N)O2` (centres undefined), the inhibition is 5.74%.

As to `CC(C)Oc1ccc(Oc2ccc(C(F)(F)F)cn2)cc1`, the inhibition was 0.6%.

Consider `CC(C)c1nc2oc3c(N4CCN(C)CC4)ncnc3c2c2c1CCC2`, for which the inhibition is 51.1% (active).

On to `O=C(O)COc1c(Cl)cc(Cl)c2cccnc12`, for which the inhibition was -8.45%.

Consider `C[C@H](CCC(=O)O)[C@@H]1CC[C@@H]2[C@H]3CC[C@H]4C[C@@H](O)CC[C@]4(C)[C@@H]3C[C@H](O)[C@]21C`, for which the inhibition was -5.18%.

Consider `Cc1ccc(C2NC(=S)NC3=C2N2CCC3CC2)cc1` (centres undefined), for which the inhibition was 2.12%.

As for `Cc1cccc(C)c1NC(=O)CSc1nnc(-c2ccccc2)n1Cc1ccc2c(c1)OCO2`, the inhibition was 14.3%.

`COCCOCCn1cnc2ccccc21`: the inhibition is 8.15%.

As for `Cc1cc(SCC(=O)c2ccccc2)nc(SCC(=O)c2ccccc2)n1`, the inhibition was -1.72%.

With `CCOC(=O)CN(Cc1ccc(OC)c(OC)c1)S(=O)(=O)c1ccc(OC)cc1`, the inhibition is 3.33%.

As for `Cc1ccc(-c2cnc(NC(=O)CCC(=O)N(C)Cc3ccccc3)n2C)cc1`, the inhibition was 8.43%.

`O=C(COc1ccccc1)Nc1nonc1NC(=O)COc1ccccc1`: the inhibition was 8.67%.
